Paper PMC5700166

Assays:
Assay in all cases: protein-binding microarray (PBM); PBM: ~300 nM protein, 6 mM HEPES pH 7.8, 80 mM KCl, 0.5 mM EDTA, 0.5 mM EGTA, 6% glycerol, 35 ng/ul poly-dIdC, 1% milk, 1 h, room temperature; Ap Aiptasia and Nv Nematostella (sea anemones) / Co Capsaspora / Aq Amphimedon (sponge) / Dm Drosophila / Hu human; RHD is the Rel homology domain; high values mean tight binding
Conditions in all cases: dsDNA, one strand shown
GST-Ap-NF-kB RHD = molecular target: T1, GST-Ap-NF-kB RHD (Exaiptasia pallida (Aiptasia), UniProt A0A913YAJ5 2-422)
T1 sequence: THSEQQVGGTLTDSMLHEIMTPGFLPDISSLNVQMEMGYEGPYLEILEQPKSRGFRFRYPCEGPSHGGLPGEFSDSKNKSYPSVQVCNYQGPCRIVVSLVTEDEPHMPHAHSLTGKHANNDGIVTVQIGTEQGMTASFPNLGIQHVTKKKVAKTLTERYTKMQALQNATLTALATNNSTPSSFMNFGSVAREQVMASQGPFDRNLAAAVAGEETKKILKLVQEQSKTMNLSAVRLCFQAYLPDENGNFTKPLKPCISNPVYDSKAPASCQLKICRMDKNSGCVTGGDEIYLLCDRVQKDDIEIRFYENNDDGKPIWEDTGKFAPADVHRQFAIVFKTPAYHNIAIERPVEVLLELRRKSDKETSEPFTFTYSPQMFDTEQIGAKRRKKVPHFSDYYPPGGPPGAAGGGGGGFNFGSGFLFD

[1] = molecular target: T2, GST-Nv-NF-kB (Cys allele) (Nematostella vectensis, UniProt E5G601 2-411)
T2 sequence: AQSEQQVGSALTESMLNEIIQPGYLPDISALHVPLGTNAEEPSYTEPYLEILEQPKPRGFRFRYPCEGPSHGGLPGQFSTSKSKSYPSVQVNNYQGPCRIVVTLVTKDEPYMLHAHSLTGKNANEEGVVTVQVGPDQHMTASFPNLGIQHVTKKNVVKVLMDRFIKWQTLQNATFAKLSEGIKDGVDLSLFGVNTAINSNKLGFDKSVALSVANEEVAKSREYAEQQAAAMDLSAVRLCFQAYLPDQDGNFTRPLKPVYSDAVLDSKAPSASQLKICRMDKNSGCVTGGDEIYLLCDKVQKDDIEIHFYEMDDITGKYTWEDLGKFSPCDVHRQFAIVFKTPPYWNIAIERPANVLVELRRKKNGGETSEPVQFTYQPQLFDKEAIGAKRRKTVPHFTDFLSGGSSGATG

GST-Co-NF-kB = molecular target: T3, GST-Co-NF-kB (Capsaspora owczarzaki, UniProt F1ARL5 200-546)
T3 sequence: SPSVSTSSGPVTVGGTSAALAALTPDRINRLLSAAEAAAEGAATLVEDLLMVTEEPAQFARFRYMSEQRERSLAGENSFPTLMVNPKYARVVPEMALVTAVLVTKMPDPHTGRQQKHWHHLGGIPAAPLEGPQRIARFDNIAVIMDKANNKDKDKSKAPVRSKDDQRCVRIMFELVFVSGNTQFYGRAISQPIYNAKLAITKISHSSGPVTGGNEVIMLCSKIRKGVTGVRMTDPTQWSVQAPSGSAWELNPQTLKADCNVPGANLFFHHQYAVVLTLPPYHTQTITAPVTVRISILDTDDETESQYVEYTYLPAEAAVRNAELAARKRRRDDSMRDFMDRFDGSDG

GST-Dm-Relish = molecular target: T4, GST-Dm-Relish (Drosophila melanogaster, UniProt Q94527 99-473)
T4 sequence: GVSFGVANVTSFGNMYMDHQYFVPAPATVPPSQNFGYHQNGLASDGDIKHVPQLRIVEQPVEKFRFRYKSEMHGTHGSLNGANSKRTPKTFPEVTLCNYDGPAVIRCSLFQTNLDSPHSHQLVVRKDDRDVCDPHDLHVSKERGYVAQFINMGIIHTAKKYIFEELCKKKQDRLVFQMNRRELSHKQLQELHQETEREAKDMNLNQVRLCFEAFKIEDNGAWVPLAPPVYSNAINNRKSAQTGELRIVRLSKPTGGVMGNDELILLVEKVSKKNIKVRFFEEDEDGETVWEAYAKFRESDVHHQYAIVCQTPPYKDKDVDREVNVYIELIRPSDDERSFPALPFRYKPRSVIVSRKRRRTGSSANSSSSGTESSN

GST-Aq-NF-kB = molecular target: T5, GST-Aq-NF-kB (Amphimedon queenslandica, UniProt A9Y5G7 2-389)
T5 sequence: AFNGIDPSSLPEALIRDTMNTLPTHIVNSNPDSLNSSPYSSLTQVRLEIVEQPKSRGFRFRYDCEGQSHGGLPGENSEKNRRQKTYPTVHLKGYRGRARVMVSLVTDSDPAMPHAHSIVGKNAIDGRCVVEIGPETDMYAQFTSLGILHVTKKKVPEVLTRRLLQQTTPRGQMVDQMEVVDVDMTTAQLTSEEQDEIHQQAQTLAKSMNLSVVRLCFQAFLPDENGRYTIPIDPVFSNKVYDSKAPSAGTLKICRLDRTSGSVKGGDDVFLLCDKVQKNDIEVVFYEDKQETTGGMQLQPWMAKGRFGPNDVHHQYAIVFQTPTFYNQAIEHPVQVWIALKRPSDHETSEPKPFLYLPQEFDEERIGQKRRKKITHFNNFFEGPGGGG

| Sequence | binding signal (GST-Ap-NF-kB RHD) | binding signal [1] | binding signal (GST-Co-NF-kB) | binding signal (GST-Dm-Relish) | binding signal (GST-Aq-NF-kB) |
| --- | --- | --- | --- | --- | --- |
| CCGATTAACATCAGGGGGATCACTGATGTTAATCGGGTCTTGATTCGCTTGACGCTGCTG | 5.55 z-score | 4.61 z-score | 5.17 z-score | 9.4 z-score | 5.38 z-score |
| CCGATTAACATCAGGGATATTTATGATGTTAATCGGGTCTTGATTCGCTTGACGCTGCTG | 2.06 z-score | 2.7 z-score | 1.68 z-score | 2.57 z-score | 3.73 z-score |
| CCGATTAACATCAAGGATTTCCCTGATGTTAATCGGGTCTTGATTCGCTTGACGCTGCTG | 4.49 z-score | 6.09 z-score | 3.24 z-score | 6.12 z-score | 6.2 z-score |
| CCGATTAACATCAGGGGAACACATGATGTTAATCGGGTCTTGATTCGCTTGACGCTGCTG | 4.8 z-score | 5.02 z-score | 6.41 z-score | 4.31 z-score | 4.1 z-score |
| CCGATTAACATCAAGGAAACCCCTGATGTTAATCGGGTCTTGATTCGCTTGACGCTGCTG | 6.7 z-score | 4.95 z-score | 2.91 z-score | 7.36 z-score | 6.19 z-score |
| CCGATTAACATCAAAATTCCCAATGATGTTAATCGGGTCTTGATTCGCTTGACGCTGCTG | 3.1 z-score | 4.95 z-score | 4.01 z-score | 5.17 z-score | 4.03 z-score |
| CCGATTAACATCAGGAAGTTCCCTGATGTTAATCGGGTCTTGATTCGCTTGACGCTGCTG | 4.78 z-score | 5.36 z-score | 2.57 z-score | 4.82 z-score | 7.74 z-score |
| CCGATTAACATCATCAGGGGGGATGATGTTAATCGGGTCTTGATTCGCTTGACGCTGCTG | 4.58 z-score | 4.51 z-score | 6.21 z-score | 4.27 z-score | 5.18 z-score |
| CCGATTAACATCAAGGGATCCCCTGATGTTAATCGGGTCTTGATTCGCTTGACGCTGCTG | 8.25 z-score | 5.8 z-score | 4.18 z-score | 9.18 z-score | 6.19 z-score |
| CCGATTAACATCAAAATTCCCATTGATGTTAATCGGGTCTTGATTCGCTTGACGCTGCTG | 3.68 z-score | 6.03 z-score | 3.56 z-score | 6.03 z-score | 4.99 z-score |
| CCGATTAACATCAGGGATTACCATGATGTTAATCGGGTCTTGATTCGCTTGACGCTGCTG | 3.4 z-score | 1.46 z-score | 1.11 z-score | 6.01 z-score | 3.67 z-score |
| CCGATTAACATCAAAACAACCCCTGATGTTAATCGGGTCTTGATTCGCTTGACGCTGCTG | 3.57 z-score | 3.44 z-score | 2.54 z-score | 2.68 z-score | 4.83 z-score |
| CCGATTAACATCAGGCATTCCCATGATGTTAATCGGGTCTTGATTCGCTTGACGCTGCTG | 1.57 z-score | 2 z-score | 1.54 z-score | 3.64 z-score | 2.75 z-score |
| CCGATTAACATCAGGGAAATAACTGATGTTAATCGGGTCTTGATTCGCTTGACGCTGCTG | 2.57 z-score | 4.77 z-score | 3.96 z-score | 4.51 z-score | 6.11 z-score |
| CCGATTAACATCAGGGGGTAATATGATGTTAATCGGGTCTTGATTCGCTTGACGCTGCTG | 4.99 z-score | 4.47 z-score | 6.77 z-score | 2.66 z-score | 4.45 z-score |
| CCGATTAACATCAGGGAAATATATGATGTTAATCGGGTCTTGATTCGCTTGACGCTGCTG | 3.7 z-score | 5.66 z-score | 5.34 z-score | 1.94 z-score | 6.09 z-score |
| CCGATTAACATCACATATACCCCTGATGTTAATCGGGTCTTGATTCGCTTGACGCTGCTG | 3.26 z-score | 1.78 z-score | 4.3 z-score | 1.34 z-score | 2.28 z-score |
| CCGATTAACATCAGGGGATGACCTGATGTTAATCGGGTCTTGATTCGCTTGACGCTGCTG | 3.72 z-score | 4.14 z-score | 1.93 z-score | 6.67 z-score | 6.55 z-score |
| CCGATTAACATCAGGGGGGGTGATGATGTTAATCGGGTCTTGATTCGCTTGACGCTGCTG | 3.51 z-score | 4.08 z-score | 4.48 z-score | 4.26 z-score | 4.36 z-score |
| CCGATTAACATCAGGGAATTAACTGATGTTAATCGGGTCTTGATTCGCTTGACGCTGCTG | 2.83 z-score | 4.33 z-score | 2.63 z-score | 4.07 z-score | 5.19 z-score |
| CCGATTAACATCAAAGGAATCCCTGATGTTAATCGGGTCTTGATTCGCTTGACGCTGCTG | 3.02 z-score | 2.14 z-score | 1.06 z-score | 7.59 z-score | 2.92 z-score |
| CCGATTAACATCAAGGGGAGTCCTGATGTTAATCGGGTCTTGATTCGCTTGACGCTGCTG | 6.71 z-score | 4.83 z-score | 2.5 z-score | 8.01 z-score | 5.29 z-score |
| CCGATTAACATCAATGTCCCCCCTGATGTTAATCGGGTCTTGATTCGCTTGACGCTGCTG | 5.26 z-score | 4.79 z-score | 8.35 z-score | 3.82 z-score | 4.85 z-score |
| CCGATTAACATCATCTCCCCCCATGATGTTAATCGGGTCTTGATTCGCTTGACGCTGCTG | 4.75 z-score | 2.53 z-score | 8 z-score | 2.29 z-score | 4.57 z-score |
| CCGATTAACATCAGGCCTCCCCCTGATGTTAATCGGGTCTTGATTCGCTTGACGCTGCTG | 4.86 z-score | 4.22 z-score | 4.14 z-score | 6 z-score | 6.6 z-score |
| CCGATTAACATCACCGATTTCCCTGATGTTAATCGGGTCTTGATTCGCTTGACGCTGCTG | 2.92 z-score | 3.79 z-score | 3.27 z-score | 2 z-score | 2.57 z-score |
| CCGATTAACATCAGGGAATCCACTGATGTTAATCGGGTCTTGATTCGCTTGACGCTGCTG | 3.05 z-score | 3.31 z-score | 2.25 z-score | 7.85 z-score | 5.29 z-score |
